Here are results for 6 compounds from PubChem BioAssay (Tox21).

Values without a mark were called inactive. Results filed as inconclusive are left out. Calls of active or inactive are those of the source. Unless noted, calls come from the whole dose curve; as a rule, active = well fitted curve in the direction sought with a large enough effect in the repeat runs; inconclusive = weak or mixed curves; inactive = no such curve, though single readings can be large; an effect the other way counts as inactive or inconclusive.

Test [1] can be described thus: qHTS assay to identify small molecule agonists of the estrogen receptor alpha (ER-alpha) signaling pathway in the presence of an antagonist - cell viability counter screen (AID 1259386).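 Note: series mostly up to about 92 µM; cells exposed to compounds for 22 h at 37 °C before the viability read; nearly all actives have a fitted effect of over 30% in size.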 The essentials:
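The test measures whether compounds kill ER-alpha reporter cells (VM7Luc4E2) under antagonist co-treatment (ICI-182,780, 10.0nM). Fluorescence from CellTiter-Fluor is read after a 22hr exposure.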
(In general: Quantitative high-throughput screening tests each substance at several concentrations.)

Test [2] deals with Progesterone receptor (Homo sapiens) (UniProt P06401). As to the kind of experiment: qHTS assay to identify small molecule agonists of the progesterone receptor (PR) signaling pathway (AID 1346784; calls by dose curve; note: nearly all actives have a fitted effect of over 30% in size). The procedure, abridged: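 The screen uses PR-UAS-bla HEK 293T cells in charcoal-stripped serum (2%). Compounds are applied for 16 hr at 37C after a 6 hr pre-incubation, and reporter activity is detected with a FRET beta-lactamase substrate after 2 hr at room temperature.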
Progesterone receptor (Homo sapiens), sequence (P06401 whole entry, looked up): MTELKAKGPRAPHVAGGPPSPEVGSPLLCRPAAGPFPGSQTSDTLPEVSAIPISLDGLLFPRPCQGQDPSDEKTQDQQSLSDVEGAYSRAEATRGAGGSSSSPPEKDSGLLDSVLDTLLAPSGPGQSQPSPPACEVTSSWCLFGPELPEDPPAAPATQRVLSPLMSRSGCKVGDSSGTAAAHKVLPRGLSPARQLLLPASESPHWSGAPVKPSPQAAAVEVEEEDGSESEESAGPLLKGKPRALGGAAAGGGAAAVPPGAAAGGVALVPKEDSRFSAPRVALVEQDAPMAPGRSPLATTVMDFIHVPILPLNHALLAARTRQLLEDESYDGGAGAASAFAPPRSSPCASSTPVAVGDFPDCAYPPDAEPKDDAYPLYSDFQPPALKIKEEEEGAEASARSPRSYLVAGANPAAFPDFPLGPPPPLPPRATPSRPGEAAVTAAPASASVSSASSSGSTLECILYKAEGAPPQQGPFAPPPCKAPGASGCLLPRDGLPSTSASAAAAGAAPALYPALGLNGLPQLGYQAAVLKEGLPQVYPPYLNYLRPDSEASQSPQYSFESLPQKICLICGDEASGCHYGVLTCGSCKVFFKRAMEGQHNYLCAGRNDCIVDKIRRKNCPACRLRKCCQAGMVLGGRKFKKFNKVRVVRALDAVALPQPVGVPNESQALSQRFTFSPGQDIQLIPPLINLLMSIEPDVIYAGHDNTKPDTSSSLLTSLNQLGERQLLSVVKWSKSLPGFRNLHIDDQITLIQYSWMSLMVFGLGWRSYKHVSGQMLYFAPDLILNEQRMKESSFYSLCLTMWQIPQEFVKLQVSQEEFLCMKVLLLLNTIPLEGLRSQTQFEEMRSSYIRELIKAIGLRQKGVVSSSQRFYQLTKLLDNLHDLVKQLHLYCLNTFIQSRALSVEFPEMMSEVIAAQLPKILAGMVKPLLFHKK

Test [3] shares this target. Kind of test: qHTS assay to identify small molecule antagonists of the progesterone receptor (PR) signaling pathway (AID 1346795; active = well fitted inhibition curve with a large enough effect in the signal ratio in the repeat runs, not every such curve was filed as active; the % refers to the signal ratio). The procedure, abridged: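 After 6 hr plating at 37C in 2% stripped-serum medium, PR-UAS-bla HEK293T cells got compounds, then 1 nM R5020. Sixteen hours later, LiveBLAzer substrate was applied for 2 hr at room temperature and fluorescence was recorded.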

Test [4] in a line: qHTS assay to identify small molecule antagonists of the progesterone receptor (PR) signaling pathway - cell viability counter screen (AID 1346798). Note: series mostly up to about 92 µM; nearly all actives have a fitted effect of over 50% in size. The procedure, abridged:
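Viability was determined by ATP-based luminescence (CellTiter-Glo) in PR-UAS-bla HEK293T cells cultured in 2% charcoal-stripped serum and incubated 16 hr with compounds under R5020 stimulation.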

Test [5] is described as follows: qHTS assay to identify small molecule agonists of the progesterone receptor (PR) signaling pathway - cell viability counter screen (AID 1346799; calls by dose curve; note: nearly all actives have a fitted effect of over 45% in size). The procedure, abridged: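 Viability was scored by ATP luminescence (CellTiter-Glo, 30 min, room temperature) in the same wells used for the reporter readout, after 16 hr compound exposure of PR-UAS-bla HEK293T cells.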

Test [6] in a line: qHTS assay to identify small molecule antagonists of the TGF-beta/Smad signaling pathway - cell viability counter screen (AID 1346824). Note: nearly all actives have a fitted effect of over 50% in size. The procedure, abridged:
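Cytotoxicity counter-screen run in the same wells as the beta-lactamase Smad reporter read: CellTiter-Glo luminescence after 30 min at room temperature. HEK 293T SBE-bla cells had 5 hr compound exposure at 37 C with TGF-beta1 (0.25 ng/mL stock).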

Test [7] is described as follows: qHTS assay to identify small molecule agonists of the TGF-beta/Smad signaling pathway - cell viability counter screen (AID 1346829). Note: top concentration of the series differs between compounds; nearly all actives have a fitted effect of over 45% in size. The procedure, abridged:
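Here the cytotoxicity of library compounds is measured in SBE-bla HEK 293T cells treated for 5 hr, using CellTiter-Glo added to wells already read for the beta-lactamase reporter.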

Test [8] can be described thus: qHTS assay to identify small molecule agonists of the TGF-beta/Smad signaling pathway (AID 1346859; active = well fitted activation curve with a large enough effect in the signal ratio in the repeat runs, not every such curve was filed as active; the % refers to the signal ratio; note: series mostly up to about 77 µM). The procedure, abridged:
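Dual-wavelength fluorescence (460/530 nm emission) quantified beta-lactamase expression under the Smad binding element in HEK 293T cells following 5 hr compound treatment at 37 C.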

Test [9] addresses Thyrotropin-releasing hormone receptor (Homo sapiens) (UniProt P34981). Kind of test: qHTS assay to identify small molecule antagonists of the thyrotropin-releasing hormone receptor (TRHR) signaling pathway (AID 1346877; active = well fitted inhibition curve with a large enough effect in the repeat runs, not every such curve was filed as active; note: series mostly up to about 51 µM). The procedure, abridged: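 Overnight-plated (18 h, 37 °C) HEK293 cells expressing TRHR were dye-loaded 2 h, treated with compound, then stimulated with TRH at 1 nM final. Fluorescence intensity was captured every second for 3 min.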

Test [10] shares this target. Kind of test: qHTS assay to identify small molecule agonists of the thyrotropin-releasing hormone receptor (TRHR) signaling pathway (AID 1346891; calls by dose curve;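 note: HEK293 cells expressing TRHR with calcium dye readout; series mostly up to about 58 µM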). The essentials: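 Kinetic fluorescence (3 min, 1 s intervals) reported intracellular calcium after compound transfer onto TRHR-Hek293 cells pre-loaded with dye for 2 h at 37 °C.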
Test [11] can be described thus: Human pregnane X receptor (PXR) small molecule agonists, qHTS cell viability counter screen (AID 1346977). Note: nearly all actives have a fitted effect of over 50% in size. The procedure, abridged:
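HepG2 cells stably carrying the PXR-Luc reporter are cultured with 5% charcoal-stripped FBS and treated with compounds for 24hr. CellTiter-Fluor is added at 23hr and fluorescence is read after 1hr.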

The nature of test [12]: Caspase-3/7 induction in CHO-K1 cells by small molecules, qHTS cell viability counter screen (AID 1346979). Note: nearly all actives have a fitted effect of over 35% in size. The essentials: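 Seeding: 1,500 CHO-K1 cells/well. Rest: 5hr, 37C. Treatment: compounds in DMSO, 16hr. Read: CellTiter-Fluor, 1hr, fluorescence.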
Test [13] can be described thus: Caspase-3/7 induction in HepG2 cells by small molecules, qHTS cell viability counter screen (AID 1346981). Note: series mostly up to about 92 µM; nearly all actives have a fitted effect of over 30% in size. The essentials: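 Treatment of HepG2 cells with DMSO-delivered compounds ran 16 hr at 37 C following a 5-hr pre-incubation of 2,000 cells/well. CellTiter-Fluor fluorescence, read after 1 hr, served as the viability measure in a qHTS format.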
For test [14], the target named is Nuclear receptor subfamily 1 group I member 2 (Homo sapiens) (UniProt O75469). Kind of test: Human pregnane X receptor (PXR) small molecule agonists, qHTS assay (AID 1346982). Note: nearly all actives have a fitted effect of over 35% in size. The procedure, abridged: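 Stable HepG2 line reporting PXR-mediated CYP3A4 expression via luciferase. Treatment: 24 hr with compounds in DMSO at 37 C. Detection: ONE-Glo luminescence.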
Nuclear receptor subfamily 1 group I member 2 (Homo sapiens), sequence (O75469 whole entry, looked up): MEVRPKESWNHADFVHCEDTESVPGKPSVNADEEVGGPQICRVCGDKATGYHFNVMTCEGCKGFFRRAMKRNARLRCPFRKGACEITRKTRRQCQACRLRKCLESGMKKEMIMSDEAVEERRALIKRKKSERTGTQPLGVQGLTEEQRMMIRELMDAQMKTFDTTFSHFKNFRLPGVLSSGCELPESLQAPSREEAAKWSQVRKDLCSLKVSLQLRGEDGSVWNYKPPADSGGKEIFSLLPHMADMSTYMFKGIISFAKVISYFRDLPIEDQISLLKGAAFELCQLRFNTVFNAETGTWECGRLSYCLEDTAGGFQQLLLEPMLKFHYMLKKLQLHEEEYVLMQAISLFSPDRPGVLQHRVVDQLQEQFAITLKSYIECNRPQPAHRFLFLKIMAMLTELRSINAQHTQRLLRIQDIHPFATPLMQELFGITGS
A short description of test [15]: Caspase-3/7 induction in HepG2 cells by small molecules, qHTS assay (AID 1346978). Note: nearly all actives have a fitted effect of over 15% in size. The procedure, abridged:
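Caspase-3/7 induction was measured by Caspase-Glo 3/7 luminescence (30 min, room temperature) after a 17 hr compound exposure of wild-type HepG2 cells seeded at 2,000 per well and pre-incubated 5 hr.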

A short description of test [16]: Caspase-3/7 induction in CHO-K1 cells by small molecules, qHTS assay (AID 1346980). Note: nearly all actives have a fitted effect of over 15% in size. The procedure, abridged:
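Luminescent Caspase-Glo 3/7 read (30min, room temperature) quantified apoptosis induction. Cells were wild-type CHO-K1, treated with compound for 17hr at 37 C and 5% CO2.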

The target of test [17] is Cytochrome P450 2D6 (Homo sapiens) (UniProt P10635). As to the kind of experiment: Cytochrome P450 Family 2 Subfamily D Member 6 (CYP2D6) small molecule antagonists: luciferase reporter qHTS assay (AID 1671196). For activity change, negative = inhibition: series mostly up to about 120 µM. Note: nearly all actives have a fitted effect of over 50% in size. Note: potency is the fitted concentration of half-maximal effect. The procedure, abridged: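 Chemicals tested for interference with CYP2D6 activity; proluciferin substrate, NADPH regeneration, 1 h at room temperature, luminescent detection.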
Cytochrome P450 2D6 (Homo sapiens), sequence (P10635 whole entry, looked up): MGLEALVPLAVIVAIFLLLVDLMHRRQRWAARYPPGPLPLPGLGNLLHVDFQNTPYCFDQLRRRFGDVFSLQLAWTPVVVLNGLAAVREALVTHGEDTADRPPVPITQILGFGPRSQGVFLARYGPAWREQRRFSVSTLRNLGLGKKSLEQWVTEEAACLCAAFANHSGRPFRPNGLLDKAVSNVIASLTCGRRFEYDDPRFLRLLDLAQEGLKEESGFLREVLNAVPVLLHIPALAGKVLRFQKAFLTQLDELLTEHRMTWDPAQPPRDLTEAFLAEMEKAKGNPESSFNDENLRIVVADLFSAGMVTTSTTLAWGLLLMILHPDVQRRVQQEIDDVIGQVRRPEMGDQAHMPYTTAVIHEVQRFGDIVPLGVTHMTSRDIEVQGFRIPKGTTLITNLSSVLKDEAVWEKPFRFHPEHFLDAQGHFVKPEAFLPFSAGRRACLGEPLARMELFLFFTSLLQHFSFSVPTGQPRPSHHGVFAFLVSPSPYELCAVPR
On the technique in general: In a reporter assay the amount or activity of a reporter protein is the signal.

The target in test [18] is Nuclear receptor subfamily 1 group I member 2 (Rattus norvegicus) (UniProt Q9R1A7). As to the kind of experiment: Rat pregnane X receptor (rPXR) activation by small molecules, qHTS assay (AID 1346983). Note: nearly all actives have a fitted effect of over 20% in size. To be noted: rPXR luciferase reporter cells, One-Glo luminescence, 24 h; active compounds read high. The essentials:
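Luminescent readout (One-Glo luciferase, 30 min room temperature) followed 24 hr compound treatment at 37 C of rPXR cells plated 2,000 per well and preincubated 5hr; qHTS format with compounds delivered in DMSO.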

Test [19] concerns the target Nuclear receptor subfamily 1 group I member 2 (Homo sapiens) (UniProt O75469). Kind of test: Human pregnane X receptor (PXR) activation by small molecules, qHTS assay (AID 1346985). Note: nearly all actives have a fitted effect of over 40% in size. The essentials: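 DPX-2 cells (HepG2 co-transfected with a PXR response element and a CYP3A4-promoter luciferase construct) were seeded at 2,000 per well, rested 5 hr at 37C, then exposed to DMSO-dissolved compounds for 24 hr. Activation was read as luciferase luminescence.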
% is set by controls: 0 for no effect and ±100 for the full control effect.

Thyrotropin-releasing hormone receptor (Homo sapiens), sequence (P34981 whole entry, looked up): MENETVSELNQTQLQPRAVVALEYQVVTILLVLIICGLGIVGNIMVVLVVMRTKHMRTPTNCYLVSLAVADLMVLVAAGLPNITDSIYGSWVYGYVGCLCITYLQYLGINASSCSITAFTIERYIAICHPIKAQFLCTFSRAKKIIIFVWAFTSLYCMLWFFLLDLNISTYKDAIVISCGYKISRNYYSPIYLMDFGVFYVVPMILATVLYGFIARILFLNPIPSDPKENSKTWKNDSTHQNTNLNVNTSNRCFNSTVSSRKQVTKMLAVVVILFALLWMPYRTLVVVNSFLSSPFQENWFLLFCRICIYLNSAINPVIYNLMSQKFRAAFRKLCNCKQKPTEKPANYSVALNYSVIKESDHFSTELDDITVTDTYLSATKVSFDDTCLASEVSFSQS
Nuclear receptor subfamily 1 group I member 2 (Rattus norvegicus), sequence (Q9R1A7 whole entry, looked up): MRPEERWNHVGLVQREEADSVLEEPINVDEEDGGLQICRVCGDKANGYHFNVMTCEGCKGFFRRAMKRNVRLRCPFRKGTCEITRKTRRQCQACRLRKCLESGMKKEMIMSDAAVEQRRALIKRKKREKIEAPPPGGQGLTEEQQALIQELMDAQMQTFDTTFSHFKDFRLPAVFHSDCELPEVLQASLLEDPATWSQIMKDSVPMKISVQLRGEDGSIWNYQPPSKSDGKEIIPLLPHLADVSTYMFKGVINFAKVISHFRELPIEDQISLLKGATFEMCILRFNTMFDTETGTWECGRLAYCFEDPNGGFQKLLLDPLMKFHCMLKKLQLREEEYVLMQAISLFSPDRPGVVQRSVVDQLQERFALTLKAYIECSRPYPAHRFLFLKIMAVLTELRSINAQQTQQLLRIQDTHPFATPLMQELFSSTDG

Turning to `OC[C@H]1O[C@H](O[C@H]2O[C@H](CO)[C@@H](O)[C@H](O)[C@H]2O)[C@H](O)[C@@H](O)[C@@H]1O`, the Potency result in test [1], in [2], in test [3], in test [4], in test [5] and in test [6] was “inactive” throughout. Also, the Potency result in test [7], in [8], in [9], in test [11], in test [12] and in test [13] was “inactive” throughout. Also, the Potency entry in [14] was “inactive”. In addition, the outcome in test [10] was inactive.

Regarding `O=C(O)c1ccc2cc(C(=O)O)ccc2c1`, the Potency result in [1], in test [2], in test [3], in test [4], in [5] and in [6] was “inactive” throughout. Further, the Potency entry in [7], in test [8], in [9], in test [15], in [12] and in [16] was “inactive” throughout. The Potency entry in test [13], in [14] and in test [17] was “inactive” throughout. Further, the compound was classed as inactive in test [10].

In the case of `C=CCn1c(=O)n(CC=C)c(=O)n(CC=C)c1=O`, the Potency entry in [1], in [2], in test [3], in test [4], in test [5] and in test [6] was “inactive” throughout. Moreover, the Potency entry in test [7], in [8], in [9], in test [15], in test [12] and in test [13] was “inactive” throughout. The Potency entry in test [14] was “inactive”. Besides, the compound was classed as inactive in test [10].

With `Cc1nc2n(c(=O)c1CCN1CCC(c3noc4cc(F)ccc34)CC1)CCCC2`, the Potency result in [1], in [2], in [3], in test [4], in [5] and in test [6] was “inactive” throughout. In addition, the Potency result in test [7], in [8], in test [9], in test [11], in [15] and in [12] was “inactive” each time. The Potency entry in test [16], in test [13] and in test [14] was “inactive” throughout. For the same compound, the outcome in test [10] was inactive. In addition, in test [17], the Potency is 2.19 µM (active).

Consider `CCOc1ccc2ccccc2c1C(=O)N[C@@H]1C(=O)N2[C@@H]1SC(C)(C)[C@@H]2C(=O)O`, for which the Potency entry in test [1], in test [2], in [3], in test [4], in test [5] and in test [6] was “inactive” in each case. Moreover, the Potency entry in test [7], in test [8], in test [9], in test [15], in [12] and in test [16] was “inactive” in each case. Further, the Potency result in [13], in test [14], in test [19] and in test [17] was “inactive” each time. In addition, the compound was called inactive in [10]. The max activation in test [18] was -0.231%.

For the compound `C[C@@H](O)[C@H](N)C(=O)O`, the activity change, negative = cytotoxicity is 2.14% [at 19 µM] in test [1]; -0.923% [at 18.9 µM] in [4]; -6.31% [at 19 µM] in test [5]; 1.96% [at 15.8 µM] in test [7]; 14% [at 19 µM] in test [11]; -0.658% [at 19 µM] in test [12]. Moreover, in test [13], the activity change, negative = cytotoxicity was -2.32% [at 19 µM]. Further, the activation in test [2] was 0.125% [at 19 µM]; in [8], 0.576% [at 15.8 µM]; in test [10], 0.352% [at 11.8 µM]. Also, the activity change, negative = inhibition was 8.03% [at 18.9 µM] in test [3] and -2.59% [at 23.6 µM] in [17]. For the same compound, in [6], the viability change, negative = cytotoxic is 4.73% [at 15.8 µM]. For the same compound, in test [9], the activity, negative = inhibition was 12.1% [at 10.5 µM]. Also, the caspase activation in [15] was -1.24% [at 19 µM]. Besides, the caspase-3/7 activation in test [16] is -0.26% [at 19 µM]. Further, the max activation in [18] was -1.79%. The Potency entry in test [19] was “inactive”.
